{"source": "PubChem BioAssay AID1259422", "about": "(The Scripps Research Institute Molecular Screening Center, 2018)", "note": "“And” between values parts separate entries of the source, which are not always exact repeats. Equal entries are not always repeated. The campaign covered roughly 640,000 compounds. About 9,300 (1.5%) were called active. Shown is part of a subset that was picked to be rich in actives. Unmarked numbers belong to inactive results. Cut-off read from the data, not from the text of the source: active = inhibition above about 32%; inactive = the rest.", "data": [{"assay": "TEAD-YAP interaction inhibition, primary screen, TEAD-YAP interaction inhibitor project, luminescence, HEK-TIYL cells (AID 1259422);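 note: 0% = median of test compound wells and 100% = reference inhibitor wells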", "conditions": "TEAD-Gal4/YAP UAS-luciferase luminescence, at 9.12 µM, hits give high values", "values": [{"compound": "Cc1nc(CC(=O)N2CCC(N3CCC(C(=O)N4CCOCC4)CC3)CC2)cs1", "inhibition": "-4.91%"}, {"compound": "COc1ccc(CCNc2nc(N3CCCC3CO)nc3c2ncn3-c2ccsc2)cc1", "note": "(stereo not given)", "inhibition": "53.3% (active)"}, {"compound": "CC1=Nc2cc(C(=O)O)ccc2Sc2ccccc21", "inhibition": "-2.24%"}, {"compound": "O=C(Nc1cc(Cl)cc(Cl)c1)c1cccs1", "inhibition": "-3.5%"}, {"compound": "Cc1c(Cl)cccc1NC(=O)c1sc2nc3c(cc2c1N)C(=O)CCC3", "inhibition": "41.4% (active)"}, {"compound": "Cc1cc(C)nc(NC(N)=NCCC(C)C)n1", "inhibition": "6.21%"}, {"compound": "O=C(c1cc(COc2ccc3ncccc3c2)on1)N1C[C@@H]2CCC[C@H]1C2", "inhibition": "32.6% (active)"}, {"compound": "CC(=O)c1c(C)oc2c1cc(NS(=O)(=O)c1cccc3cccnc13)c1ccccc12", "inhibition": "-0.78%"}, {"compound": "COc1ccc(C(=O)N/C(=C/c2ccc([N+](=O)[O-])cc2)C(=O)Nc2cc(Cl)cc(Cl)c2)c(Cl)c1", "inhibition": "-19%"}, {"compound": "CC(=O)Nc1ccc2nc(NC(=O)c3ccc(S(=O)(=O)N4CCCCC4)cc3)sc2c1", "inhibition": "1.92%"}, {"compound": "CCCCOc1ccc(NC(=O)C(C)Oc2ccc(OC)cc2)cc1", "note": "(stereo not given)", "inhibition": "7.98%"}, {"compound": "Cc1ccc(-c2ncn(-c3ccc(Nc4nccc(-c5cc(F)cc(N6CCOCC6)c5)n4)cc3)n2)nc1", "inhibition": "8.1%"}, {"compound": "COc1ccc(C(=O)Nc2nc3c(ccc4ccccc43)s2)c(OC)c1", "inhibition": "-16.5% and -1.48%"}, {"compound": "COC(=O)CSc1nnc2c3ccccc3n(CCc3ccccc3)c2n1", "inhibition": "-5.74%"}, {"compound": "O=C(NCc1ccccc1)c1csc(Nc2ncccn2)n1", "inhibition": "5.56%"}, {"compound": "COc1ccc(NC(=O)/C(=C\\c2ccc3c(c2)OCO3)NC(=O)c2ccccc2Cl)c(OC)c1", "inhibition": "21.2%"}, {"compound": "CC(C)CCNC(=O)C1CC(=O)N(C2CCCCC2)C1", "note": "(stereo not given)", "inhibition": "1.78%"}, {"compound": "O=C(CNC(=O)c1ccco1)N/N=C/c1ccc(F)cc1", "inhibition": "2.91%"}, {"compound": "COCCCNC(=O)/C(C#N)=C/c1cc(C)n(-c2cccc3ccccc23)c1C", "inhibition": "47.1% (active)"}, {"compound": "CONC(=O)c1ccc(C(=O)c2cc(OC)ccc2OC)cc1", "inhibition": "35.8% (active)"}, {"compound": "N#CC(C#N)=C1SCC(=O)N1c1ccc(F)cc1", "inhibition": "-0.92%"}, {"compound": "O=C(CSCC(=O)N1CCCC1)Nc1nc(-c2ccc(Cl)s2)cs1", "inhibition": "-0.25%"}, {"compound": "CCCCOC(=O)c1cc(-c2ccc(OC)cc2)nc2ccc(Br)cc12", "inhibition": "0.12%"}, {"compound": "CC(=O)CN1C(=O)c2ccccc2S1(=O)=O", "inhibition": "-8.06%"}, {"compound": "O=C(CSc1nc2ccccc2c(=O)n1-c1ccc(C(=O)N2CCOCC2)cc1)NCc1ccccc1Cl", "inhibition": "5.25%"}]}]}
